Measurements as given in PubChem BioAssay (NCATS).
Records with an inconclusive call do not appear. Activity calls are given as the source filed them. Unless noted, calls come from the whole dose curve; as a rule, active = well fitted curve in the direction sought with a large enough effect; inconclusive = small, poorly fitted or top-dose-only effect, or another doubt; inactive = no such curve, though single readings can be large; an effect the other way counts as inactive or inconclusive.

Tests used:
[1] = target: Cytochrome P450 3A4 (Homo sapiens) (UniProt P08684); assay: qHTS Assay for Inhibitors and Substrates of Cytochrome P450 3A4 (AID 884); note: % is set by controls: 0 for no effect and ±100 for the full control effect; nearly all actives have a fitted effect of over 50% in size
Sequence of Cytochrome P450 3A4 (Homo sapiens) (P08684 whole entry, looked up): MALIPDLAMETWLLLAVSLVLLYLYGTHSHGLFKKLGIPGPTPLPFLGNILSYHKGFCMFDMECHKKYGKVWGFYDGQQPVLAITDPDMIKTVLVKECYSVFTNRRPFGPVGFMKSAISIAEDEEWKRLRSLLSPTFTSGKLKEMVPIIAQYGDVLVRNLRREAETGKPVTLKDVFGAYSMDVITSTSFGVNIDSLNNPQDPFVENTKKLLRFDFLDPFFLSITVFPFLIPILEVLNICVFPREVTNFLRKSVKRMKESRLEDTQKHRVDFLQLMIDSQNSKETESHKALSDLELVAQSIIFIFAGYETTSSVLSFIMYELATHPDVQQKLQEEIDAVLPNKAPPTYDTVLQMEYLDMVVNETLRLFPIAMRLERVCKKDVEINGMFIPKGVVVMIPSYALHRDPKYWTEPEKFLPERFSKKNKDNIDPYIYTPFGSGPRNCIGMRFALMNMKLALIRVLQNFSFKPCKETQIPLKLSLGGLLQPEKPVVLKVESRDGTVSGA
Outline: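 20 nM human CYP3A4 with 25 uM Luciferin-PPXE (at KM) in 200 mM KPO4, preincubated 10 min with compound; NADPH regeneration started a 60 min RT reaction. Luciferin detected by luminescence, normalized to 57 uM ketoconazole as full inhibition.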

[2] = Confirmation and Secondary Assay for Modulators of Hemoglobin Beta Chain Splicing at IVS2 654 locus (AID 910);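 note: HeLa cells stably carrying EGFP split by mutant beta-globin IVS2-654 intron; per-well total GFP intensity by laser scanning cytometry after 2-day treatment; % of control where 0% means no effect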
Outline: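 Readout: per-well total peak green fluorescence (488 nm ex, 500–520 nm em) from objects 5–250 µm, reflecting correct splicing of an EGFP-654 reporter. Compounds were applied for 2 days at 37 °C to overnight-plated HeLa EGFP-654 cells; controls were DMSO and 500 nM IVS2-654 PNA.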

[3] = Confirmation and Secondary Assay for Modulators of Hemoglobin Beta Chain Splicing at IVS2 705 locus (AID 930);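 note: HeLa cells stably expressing the EGFP-705 splicing reporter; % of control where 0% means no effect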
Outline: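 Restored EGFP fluorescence after 2-day compound exposure reports splicing correction in IVS2-705 EGFP reporter HeLa cells; positive control was 500 nM splice-blocking PNA oligo. Signal measured as well total peak GFP intensity (488 nm excitation).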

[4] = qHTS Assay for Lipid Storage Modulators (AID 1519; calls by dose curve; for activity change, negative = inhibition: % is set by controls: 0 for no effect and ±100 for the full control effect); conditions: Drosophila S3 cells, BODIPY lipid droplet/cell ratio, laser cytometry, cells loaded with oleic acid; for activity change, negative = inhibition: at 57.5 µM (top of the series)
Outline: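 Cells seeded at 5,000 per well were treated with compounds over a concentration series and loaded with oleic acid (400 uM, as added). Lipid droplet fluorescence (488 nm excitation, 500-530 nm channel) was read by laser-scanning cytometry and normalized to 20 uM Triacsin C.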

[5] = target: Cytochrome P450 3A4 (Homo sapiens) (UniProt P08684); assay: qHTS Assay for Activators of Cytochrome P450 3A4 (AID 885); note: nearly all actives have a fitted effect of over 65% in size
Outline: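 Signal was normalized against complete inhibition by 57 uM ketoconazole. The reaction used 20nM CYP3A4 with 25uM Luciferin-PPXE, 10-min compound preincubation and a 60-min NADPH-supported step at RT.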

[6] = measured here: cell count channel max response
[7] = measured here: lipid channel max response

SMILES	Potency [1]	Potency [2]	Potency [3]	activity change, negative = inhibition [4]	max response [4, 6]	max response [4, 7]	Potency [5]
CC(C)=CC1C(CO)C1(C)C (centres undefined)	inactive	inactive	inactive	4.52% (inactive)	11.9%	18.1%	
O=C(/C=C/c1ccccc1)c1ccc(O[C@H]2OC(CO)C(O)C(O)C2O)cc1O (some centres undefined)	inactive	inactive	inactive	-0.595% (inactive)	18.3%	22.6%	
CC(C)CCCC(C)C1CCC2C3CC(O)[C@@]4(O)CC(O)CC[C@@]4(C)C3CC[C@@]12C (some centres undefined)	inactive	inactive	inactive	4.13% (inactive)	10.2%	14.9%	
C=CCCCCCCCCCCCC(O)CC(O)COC(C)=O (centres undefined)		inactive	inactive	12.3% (inactive)	4.88%	15.5%	inactive
CCCCCCCCCCCCCCC(C(=O)OC)C(O)(CC(=O)OC)C(=O)OC (centres undefined)	inactive	inactive	inactive	-24% (inactive)	-1.14%	-26.9%	
CC12CCC3c4ccc(OCc5ccccc5)cc4CCC3C1CC(O)C2O (centres undefined)	inactive	inactive	inactive	3.93% (inactive)	2.78%	8.16%	
O=C(/C=C/c1ccccc1)c1ccc(O)cc1O			inactive	-11.9% (inactive)	1.3%	-11.1%	inactive
COc1cc(O)cc(/C=C/c2ccccc2)c1			inactive	5.85% (inactive)	-8.15%	-0.333%	inactive
O=c1c(O)c(-c2ccccc2)oc2ccccc12		inactive	inactive	0.0192% (inactive)	-10%	-11.2%	inactive
COc1ccc(-c2cc(=O)c3c(O)c(OC)c(O[C@@H]4OC(COC5OC(C)C(O)C(O)[C@@H]5O)C(O)C(O)C4O)cc3o2)cc1 (some centres undefined)		inactive	inactive	4.35% (inactive)	13.3%	15.5%	
CC(=O)OC[C@@]1(O)C[C@]23CCC4c5ccoc5CC[C@@]4(C)C2CCC1C3 (some centres undefined)			inactive	6.91% (inactive)	7.17%	15.2%	inactive
COc1cc(O)c(C(=O)c2ccccc2)cc1O		inactive	inactive	2.59% (inactive)	7.29%	11.7%	inactive
CC1=C(C(=O)O)N2C(=O)C(NC(=O)C(N)c3ccccc3)C2SC1 (centres undefined)		inactive	inactive	9.95% (inactive)	9.88%	24.8%	
CC(C)c1c(O)ccc2c1CCC1[C@@](C)(C=O)CCC[C@@]21C (some centres undefined)		inactive	inactive	-2.8% (inactive)	1.05%	-0.0657%	inactive
CC(N)C(O)c1cccc(O)c1 (centres undefined)		inactive	inactive	8.66% (inactive)	6.62%	19.6%	
CC(C)=CCCC(C)C1CC[C@@]2(C)C3=C(CC[C@@]12C)C1(C)CCC(O)C(C)(C)C1CC3 (some centres undefined)		inactive	inactive	6.04% (inactive)	10.4%	15.7%	
CCC(C)C(=O)OC1CC(C)C=C2C=CC(C)C(CCC3CC(O)CC(=O)O3)C21 (centres undefined)		inactive	inactive	5.56% (inactive)	0.727%	5.38%	
CC1=C2C(=COC(C)C2C)C(=O)C(C(=O)O)=C1O (centres undefined)		inactive	inactive	4.18% (inactive)	-1.22%	4.23%	
CC(=O)OC1CCC2(C)C3=C(CCC2C1(C)C)[C@]1(C)CCC(C(C)CCC=C(C)C)[C@]1(C)CC3 (some centres undefined)			inactive	-0.993% (inactive)	20.7%	23.4%	inactive
CC1(C)CCCC2(C)C3C(O)CC2(C)C(O)C31 (centres undefined)		inactive	inactive	1.58% (inactive)	-2.66%	-0.711%	inactive
CCC(C)(C)C(=O)OC1CC(C)C=C2C=CC(C)C(CCC3CC(O)CC(=O)O3)C21 (centres undefined)		inactive	inactive	-9% (inactive)	2.37%	-4.92%	
CC(C)=CCC/C(C)=C/COc1ccc2ccc(=O)oc2c1		inactive	inactive	-1.25% (inactive)	27.3%	28.1%	inactive
O=C(CC(=O)c1ccccc1)c1ccccc1		inactive	inactive	2.34% (inactive)	-0.636%	4.72%	inactive
NCC1O[C@@H](O[C@H]2C(O)C(O[C@@H]3C(O[C@H]4OC(CO)C(O)C(O)C4N)C(N)CC(N)[C@H]3O)O[C@@H]2CO)C(N)C(O)C1O (some centres undefined)		inactive	inactive	10.8% (inactive)	18.8%	35.3%	
CC(C)c1ccc2c(c1)CCC1C(C)(C(N)=O)CCCC21C (centres undefined)			inactive	-15.9% (inactive)	-2.05%	-18.2%	inactive
CC(=O)OC1CC2C(C)(C)C(O)CCC2(C)C2CC[C@]3(C)C(=CC(=O)OC3c3ccoc3)C12C (some centres undefined)		inactive	inactive	-0.0065% (inactive)	-9.39%	-0.419%	inactive
CC(=O)OCC(=O)[C@@]1(O)CCC2C3CC(C)C4=CC(=O)C=CC4(C)C3C(O)CC21C (some centres undefined)		inactive	inactive	2.16% (inactive)	-9.81%	-3.93%	inactive
